The whole screen tested about 340,000 compounds, of which about 1,400 (0.41%) were called active. Not shown: some 4% with an inconclusive outcome. The call rests on the fitted dose curve; cell line not stated here. The list comes from a sample in which actives are over-represented; it also holds similar structures and randomly drawn compounds. Entries that show only a call come without a potency.

The text below walks through data of PubChem BioAssay AID624288 (National Center for Advancing Translational Sciences (NCATS), 2012).
Potency means the concentration at half of the fitted maximal effect.

The assay can be described thus: qHTS for Antagonists of gsp, the Etiologic Mutation Responsible for Fibrous Dysplasia/McCune-Albright Syndrome: qHTS. Further: nearly all actives have a fitted effect of over 65% in size. The note with it: gsp-mutant cells, cAMP HTRF, 30 min; series mostly up to 76.9 µM. In outline: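 G418-selected cells were plated in DMEM/10% FBS for 16-24 h at 37C, then treated with compounds plus the PDE inhibitor […] (300 uM solution added) for 30 min at 37C. Intracellular cAMP was measured by HTRF after 30 min lysis at room temperature.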
For orientation: qHTS replaces the single test concentration by a dilution series.
`CSc1ncccc1C(=O)Nc1ccc2c(c1)OCO2`: the Potency entry is “inactive”.

Regarding `CC(=O)OC1CCC2C3CCC4=C(CC(F)C(=O)C4)C3CCC12C` (stereo not given), the Potency entry is “inactive”. In the case of `CCC(=O)Oc1cccc(C(=O)Nc2ccc(-c3nnc(-c4ccco4)o3)cc2)c1` it was 28.2 µM (active); in that of `COc1cc(C(=O)N2CCN(S(=O)(=O)c3ccc(C(C)C)cc3)CC2)ccc1OCC(=O)N1CCOCC1`, “inactive”; in that of `Cn1c(=O)n(C)c2cc(/C=N/NC(=O)c3cccc(Br)c3)ccc21`, “inactive”. Regarding `Cc1cccc(NC(=S)N2CCC(C(=O)c3ccc(F)cc3)CC2)c1`, the Potency result is “inactive”. In the case of `Cc1ccccc1OCC(=O)Nc1ccc(S(=O)(=O)N2CCOCC2)cc1` it was “inactive”; in that of `O=[N+]([O-])c1cc([N+](=O)[O-])c(Oc2cc(F)cc(F)c2F)cc1NN1CCCCC1`, 11.2 µM (active); in that of `O=C(CC(=O)c1cccnc1)c1ccccc1`, “inactive”. The result for `COc1ccc2sc(-c3ccc(N(C)C)cc3)c(C#CCO)c2c1` reads “inactive”; that for `CCCc1cc(=O)n2[nH]c(C)c(-c3ccc(Cl)cc3)c2n1`, “inactive”. The result for `Cc1ccc(NC(=O)C(C)OC(=O)C2CC3CCCC(C2)C3=O)cc1S(=O)(=O)N1CCOCC1` (stereo not given) reads “inactive”; that for `O=C(c1cccc(F)c1)N1CCN(c2ccc([N+](=O)[O-])c3cccnc23)CC1`, 39.8 µM (active); that for `Cc1ccc(C)c(S(=O)(=O)N2CCN(CC(=O)Nc3ccc([N+](=O)[O-])cc3)CC2)c1`, “inactive”. `CCOC(=O)N1CCN(C(=O)c2ccc(CN(c3ccc(C)c(C)c3)S(C)(=O)=O)cc2)CC1`: the Potency is 22.4 µM (active). The result for `C(=N\N1CCN(c2ccccn2)CC1)/C1=C(N2CCOCC2)C(=C/c2ccccc2)/CC1` reads “inactive”; that for `CCc1nc(C)cn1S(=O)(=O)c1cc(OC)c(C)cc1C`, 31.6 µM (active); that for `O=C(NCc1cccc(C(F)(F)F)c1)c1cccc(S(=O)(=O)N2CCN(Cc3ccccc3)CC2)c1`, “inactive”. In the case of `Cc1ccnc(NS(=O)(=O)c2ccc(NC(=O)c3oc4ccccc4c3C)cc2)n1` it was “inactive”; in that of `COc1ccc(S(=O)(=O)N2C[C@H]3CON(C)[C@H]3C[C@H]2c2cccc(Br)c2)cc1`, “inactive”; in that of `COc1ccc(CNCCCNCc2ccc(OC)c(OC)c2)cc1OC`, “inactive”. The result for `S=c1[nH]nc(-c2ccncc2)n1/N=C/c1ccccc1Cl` reads “inactive”. `CC1CCCCC1NCC(=O)Nc1ccccc1C(=O)Nc1ccccc1` (stereo not given): the Potency entry was “inactive”. In the case of `COc1ccccc1CNC(=O)CCn1c(=O)sc2ccccc21` it was “inactive”.

As for `Cc1cn(C2CC(O)C(CO)O2)c(=O)n(CCCc2ccccc2)c1=O` (stereo not given), the Potency result is “inactive”.

For the molecule `CCN1CCN(C(=O)c2ccc(CN(c3ccc(C)c(C)c3)S(C)(=O)=O)cc2)CC1`, the Potency entry was “inactive”. In the case of `CCn1nccc1C(=O)Nc1ccc(Cl)c(Cl)c1` it was “inactive”; in that of `CCSc1nsc(NC(=O)Nc2cccc(C(C)=O)c2)n1`, 25.1 µM (active); in that of `Cc1c(NS(=O)(=O)c2cccc(C(=O)Nc3ccc(SC(F)F)cc3)c2)c(=O)n(-c2ccccc2)n1C`, “inactive”.

As for `COc1cc(/C=N/NC(=O)c2ccc(N3CCCC3=O)cc2)ccc1O`, the Potency entry is “inactive”. Turning to `Cc1cc(N2C(=O)C(=O)/C(=C(/O)c3ccc(Cl)cc3)C2c2cccc(Br)c2)no1` (stereo not given), the Potency result was “inactive”. Take `Cc1cccc(CSc2nnc(Cn3c(=O)sc4ccccc43)n2C)c1`: the Potency result was “inactive”.

In the case of `COc1ccc2nc(N3C(=O)C(O)=C(C(=O)c4ccco4)C3c3ccco3)sc2c1` (stereo not given), the Potency result is “inactive”. In the case of `CCc1nc(C)cn1S(=O)(=O)c1cc([N+](=O)[O-])ccc1Cl` it was “inactive”; in that of `CSc1ncccc1C(=O)Nc1ccc(C)cn1`, “inactive”.

With `COc1ccc(-c2nn(-c3ccccc3)cc2/C=C2/SC(=S)N(CCCC(=O)O)C2=O)c(C)c1`, the Potency was 31.6 µM (active).

For the molecule `Cc1c[n+]([O-])ccc1[N+](=O)[O-]`, the Potency result was “inactive”. In the case of `COc1cc(/C=C/c2ccc(/C=C/c3cc(OC)c(OC)c(OC)c3)cc2)cc(OC)c1OC`, the Potency result was “inactive”. The result for `O=C(O)c1ccc(-n2nc(-c3ccccc3)c3ccccc3c2=O)cc1` reads 44.7 µM (active); that for `Cc1cc(C)c2oc(C(=O)Nc3ccc(S(=O)(=O)Nc4nccc(C)n4)cc3)cc(=O)c2c1`, “inactive”; that for `NC(CSC1(c2ccccc2)c2ccccc2-c2ccccc21)C(=O)O` (stereo not given), “inactive”. The result for `COc1ccc(/C=C2/SC(=O)N(CCCCCC(=O)Nc3ccccc3C(=O)O)C2=S)cc1` reads 22.4 µM (active); that for `CC(=NNC(=S)N1CCCCCC1)c1ccccn1`, “inactive”; that for `Cc1nc(Nc2ccccc2C)c2cnn(C)c2n1`, “inactive”. Consider `C(#CCN1CCOCC1)CCCN1CCOCC1`, for which the Potency entry was “inactive”.

For `O=C(N/N=C/c1cccc(Br)c1)c1ccc(N2CCCC2=O)cc1`, the Potency is 31.6 µM (active). As for `O=C(Nc1ncc([N+](=O)[O-])s1)C1COc2ccccc2O1` (stereo not given), the Potency is 39.8 µM (active).

In the case of `OCCN1CCN(CCO)C1=S`, the Potency entry is “inactive”.

Turning to `C=CCn1c(=O)n(C)c2c(=O)n(C)c(=O)n(C)c21`, the Potency entry was “inactive”. The result for `CC(C)c1c(C(=O)N/N=C/c2ccc(-c3ccccc3)cc2)nnn1-c1nonc1N` reads “inactive”. With `O=C1CC(c2ccccc2)C(=O)N2C(=O)CC(c3ccccc3)C(=O)N12` (stereo not given), the Potency entry is “inactive”. In the case of `O=C(O)c1ccc(Cn2cnc3c(=S)nc[nH]c32)cc1` it was “inactive”.

Turning to `CCC1([N+](=O)[O-])COC(c2ccc(C)cc2)OC1` (stereo not given), the Potency result was “inactive”.

Regarding `Cc1nn(-c2ccccc2)c(C)c1NC(=O)COc1ccc(Cl)cc1Cl`, the Potency is 50.1 µM (active). For `Fc1ccccc1/C=N/n1c(-c2cccnc2)n[nH]c1=S`, the Potency is 28.2 µM (active). The result for `O=C(Nc1ccc(Cl)cc1)c1cccc(OC(=S)N2CCOCC2)c1` reads “inactive”. The result for `O=C(Nc1c(Br)cc2c(c1Br)Cc1cc([N+](=O)[O-])ccc1-2)C(Cl)Cl` reads “inactive”; that for `O=C(O)c1ccccc1NC(=O)c1ccccc1-c1ccccc1C(=O)O`, “inactive”; that for `COc1ccc(OC)c2sc(NC(=O)C3COc4ccccc4O3)nc12` (stereo not given), “inactive”. In the case of `COC(C[C@H](O)CC(=O)[C@@H](C)OCc1ccccc1)OC` it was “inactive”; in that of `O=C1NCC(Nc2ccccc2)C(=O)N1` (stereo not given), “inactive”.

As to `O=S(=O)(c1ccc(NC(=S)NN=C(C2CC2)C2CC2)cc1)N1CCOCC1`, the Potency result was “inactive”. In the case of `COc1cc(C(=O)CCc2ccc3c(c2)OCO3)cc(OC)c1OC` it was “inactive”; in that of `CC(=O)Oc1ccc(OC(C)=O)c2c1C1C=CC2CC1`, “inactive”; in that of `CSc1ncnc2c1ncn2CC(=O)C1CCC2C3CCC4=CC(=O)CCC4(C)C3CCC12C` (stereo not given), 31.6 µM (active). The result for `Nc1cc(=O)n(Cc2ccccc2)c(=O)n1Cc1ccccc1` reads “inactive”; that for `CC(C)[C@@H](C(=O)OCC(=O)c1ccc2c(c1)NC(=O)CO2)N1C(=O)c2ccccc2C1=O`, “inactive”. Turning to `CCN(C(=O)C1CCCN(c2nc(-c3ccc(OC)cc3)no2)C1)c1ccc(OC)cc1` (stereo not given), the Potency is 35.5 µM (active). In the case of `Cc1ccccc1OCC(=O)Nc1ccc2c(c1)ncn2C` it was “inactive”; in that of `CCc1ccccc1NC(=O)c1ccc2snnc2c1`, “inactive”; in that of `COc1cccc(C(=O)Nc2nc3ccc(S(C)(=O)=O)cc3s2)c1`, “inactive”.

In the case of `CC(=O)N1CCCc2cc(S(=O)(=O)CCC(=O)N3CCN(c4ccccc4)CC3)ccc21`, the Potency entry was “inactive”.

For the molecule `COc1ccc(-n2cnnc2SCC(=O)Nc2cccc(S(N)(=O)=O)c2)cc1`, the Potency result is “inactive”. The result for `C[C@H](O)[C@@H]1C(=O)N2CCc3ccc(N4CCOCC4)cc3[C@@H]2C[C@@H]1N(C)C(=O)C(C)(C)C` reads “inactive”; that for `Cc1ccnc(NS(=O)(=O)c2ccc(NC(=O)c3oc4ccc(F)cc4c3C)cc2)n1`, 22.4 µM (active).
